Rows were chosen to be rich in hits. Some 3.7% of all compounds tested hit in one or more screens of this group.
GPR32 ag: qHTS for Agonists of Human Resolvin D1 Receptor DRV1; Probable G-protein coupled receptor 32 (Homo sapiens), O75388; CHO-K1 GPR32 beta-arrestin PathHunter luminescence, 90 min; zero percent set by DMSO-only wells; activation, % at 76.9 µM; hit rate 2.5% among 48,000; AID 1346428, 2018;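 active = activation of at least 60% and not above a set upper limit, about 1 call in 100 departs from these limits; inconclusive = activation of 40% to 60%, or above that upper limit; inactive = activation under 40%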; note: 0% is about no effect
Target sequence (O75388 whole entry, looked up): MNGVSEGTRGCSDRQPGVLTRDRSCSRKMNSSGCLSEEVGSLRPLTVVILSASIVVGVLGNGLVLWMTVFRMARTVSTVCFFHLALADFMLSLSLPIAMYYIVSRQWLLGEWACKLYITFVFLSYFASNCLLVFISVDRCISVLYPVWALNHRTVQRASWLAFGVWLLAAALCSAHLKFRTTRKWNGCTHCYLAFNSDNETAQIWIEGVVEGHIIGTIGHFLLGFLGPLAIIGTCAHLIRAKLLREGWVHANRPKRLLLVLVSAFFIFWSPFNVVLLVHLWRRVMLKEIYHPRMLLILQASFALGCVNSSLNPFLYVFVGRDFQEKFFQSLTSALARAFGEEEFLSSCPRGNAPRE
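PathHunter enzyme-fragment complementation, CHO-K1 GPR32 stable line; 2,500 cells/well, overnight attach; cpd 90 min 37 °C 5% CO2; detection reagent 1 h RT; chemiluminescence. DMSO = EC0.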
NTMT1 inh: Primary qHTS for Inhibitors of N-terminal methyltransferase 1 (NTMT1): MTaseGlo Assay. N-terminal Xaa-Pro-Lys N-methyltransferase 1 (Homo sapiens), Q9BV86. NTMT1 MTase-Glo SAH luminescence, purified enzyme. Potency, µM (highest dose often 114 µM), without a hit: top-dose activity change, negative = inhibition, usual class: inhibitors. hit rate 2.5% among 59,000. AID 1645870, 2021;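 note: potency is the fitted concentration of half-maximal effect; plate controls were DMSO vehicle for no effect and no enzyme for full effect; nearly all actives have a fitted effect of over 65% in size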
FH mod: Identification of activators of human fumarate hydratase by quantitative high-throughput screening; AID 1347055, 2019; hit rate 0.22% among 54,000; FH coupled MDH/diaphorase resazurin fluorescence, 15 min; Fumarate hydratase, mitochondrial (Homo sapiens), P07954; Potency, µM (top dose mostly 79.9 µM), without a hit: at the top dose activity change, negative = inhibition, actives largely listed as inhibitors; note: potency is the fitted concentration of half-maximal effect; % is set by controls: 0 for no effect and ±100 for the full control effect; the screen sought activators but most active calls are inhibition curves; nearly all actives have a fitted effect of over 45% in size
GALK inhibitor: qHTS Assay for Inhibitors of Human Galactokinase (GALK): NCGC Sytravon Library Screen | recombinant GALK, Kinase-Glo ATP luminescence, 1 h | P51570 | Potency, µM (top dose mostly 57.5 µM), for inactives: at the top dose activity, negative = inhibition, actives largely listed as inhibitors | 44,000 tested, under 10 active;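 note: plate controls were full GALK reaction for no effect and reaction lacking GALK for full effect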
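Reactions with and without enzyme served as controls. GALK at 5 nM phosphorylates 100 uM galactose using 35 uM ATP (HEPES pH 8.0, Mg2+) for 1 h at RT, with luminescence read 10 min after adding Kinase-Glo Plus.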
B2AR arrestin ag: qHTS assay of beta-arrestin-biased ligands of beta2-adrenergic receptor: NCGC Sytravon Library Screen | Potency, µM (series often up to 46.1 µM), actives largely listed as activators | 44,000 tested, under 10 active | HTLA Tango cells, beta-arrestin recruitment, luciferase luminescence, 18 h | Beta-2 adrenergic receptor (Homo sapiens), P07550 | AID 1347077, 2019;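 note: potency is the fitted concentration of half-maximal effect; 0% = DMSO and full agonism = EC100 isoproterenol or metaproterenol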
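Receptor–beta-arrestin recruitment read by tTA-responsive luciferase: compound titrations (up to 46 µM) incubated 18 h with Tango cells, then luminescent substrate 15 min at room temperature. Concentration-response fits classified by r2, efficacy and activity.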
TSG101-PTAP inh: qHTS Validation Assay for Inhibitors of HIV-1 Budding by Blocking the Interaction of PTAP/TSG101: Sytravon Library Screen; Potency, µM (titrated, usually from 115 µM), usual class: inhibitors; Tumor susceptibility gene 101 protein (Homo sapiens), Q99816; 44,000 tested, under 10 active; Fluorescence polarization, FITC-PTAP peptide/Tsg101, 20 min; note: potency is the fitted concentration of half-maximal effect; 0% is about no effect
Target sequence (Q99816 whole entry, looked up): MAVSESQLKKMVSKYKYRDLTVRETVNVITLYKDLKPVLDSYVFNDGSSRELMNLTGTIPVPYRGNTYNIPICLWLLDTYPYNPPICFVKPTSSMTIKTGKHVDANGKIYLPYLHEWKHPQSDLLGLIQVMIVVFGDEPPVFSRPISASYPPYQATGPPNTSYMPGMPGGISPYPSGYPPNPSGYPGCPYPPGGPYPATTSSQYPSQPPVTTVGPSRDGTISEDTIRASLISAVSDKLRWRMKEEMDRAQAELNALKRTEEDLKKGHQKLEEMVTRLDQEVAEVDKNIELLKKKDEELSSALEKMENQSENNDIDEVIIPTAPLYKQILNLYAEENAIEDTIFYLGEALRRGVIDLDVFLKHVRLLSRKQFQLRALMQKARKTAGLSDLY
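qHTS FP binding, 20 min r.t.: 10 uM Tsg101 domain + 50 nM FITC-PTAP peptide, pH 7.5 HEPES buffer with TCEP and EDTA.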
Numbers without * were called inactive; i = inactive; ? = inconclusive; / = no result shown; ! = repeats disagree; [ ] = dose if it differs, or a comment. Unless noted, calls come from the whole dose curve; as a rule, active = well fitted curve in the direction sought with a large enough effect; inconclusive = small, poorly fitted or top-dose-only effect, or another doubt; inactive = no such curve, though single readings can be large; an effect the other way counts as inactive or inconclusive.

SMILES | GPR32 ag | NTMT1 inh | FH mod | GALK inhibitor | B2AR arrestin ag | TSG101-PTAP inh
CC(C)c1cc(C(=O)N2CC[C@@H](NC(=O)C3CC3)C2)n[nH]1 | / | -6.6%[57.5 µM] | 2.5% | / | / | /
O=C(O)c1cc(I)ccc1NC(=O)[C@H](Cc1ccccc1)NCc1ccccc1 | / | 7.6%[57.5 µM] | -3.4% | / | / | /
CCN(Cc1ccccc1)C(=O)c1cc2c(=O)[nH]c3ccc(C)cc3c2s1 | -5.9 | 89.1µM* | ? | -4.1% | i | i
Nc1nc(Nc2ccc3c(c2)CCC(N2CCCC2)CC3)nn1-c1cc2c(nn1)-c1ccccc1CCC2 (centres undefined) | / | 39.8µM* | -11.3% | / | / | /
Cc1ccc(Cl)cc1N1CCN(CCNC(=O)Nc2ccc(Cl)cc2)CC1 | 84.1* | 5.5% | -22.8% | 2.7% | i | i
C[C@]1(C(=O)Nc2ccc(F)nc2)CCCN1c1nc(Nc2cc(C3CC3)[nH]n2)c2cccn2n1 | / | 12.9% | 8.4% | / | / | /
COc1cc2nc(N3CCN(C(=O)c4ccco4)CC3)nc(N)c2cc1OC | ? | 1.4% | ? | / | / | /
CCOc1ccc(NC(=O)NCCN2CCN(c3cc(Cl)ccc3C)CC2)cc1 | 73.0* | -6.6% | -27.5% | -5.6% | i | i
Fc1ccc(-c2nc(CCCCSc3nnc(-c4cccc5ccccc45)o3)no2)cc1 | / | 4.4% | / | / | / | /
COc1ccc(Br)cc1S(=O)(=O)NC(=O)/C=C/c1ccccc1Cc1ccc2ccccc2c1 | / | / | 20µM* | / | / | /
CCn1c(SCC(=O)Nc2cc(C)ccc2F)nnc1-c1ccccc1O | 82.1* | -2.2% | -17.9% | 6.8% | i | i
O=C(O)c1ccc(O)c2ncc(-c3cccc(N4CCOCC4)c3)cc12 | / | 20.7% | / | / | / | /
S=C(NCCCc1cnc[nH]1)NCCCN(Cc1ccc(Cl)c(Cl)c1)c1ccccn1 | / | 3.4% | / | / | / | /
COc1cccc(CNc2ccc(S(=O)(=O)Nc3cccc4ccccc34)cc2)c1O | / | 3.9% | / | / | / | /
CC(=O)O[C@H](C[C@@H](C)[C@H]1C(=O)[C@H](O)[C@@]2(C)[C@@H]3CCC4C(C)(C)[C@@H](O[C@@H]5OC[C@H](O)[C@H](O)[C@H]5O)CC[C@@]45C[C@@]35CC[C@]12C)[C@@H]1OC1(C)C (some centres undefined) | / | 10.7%[12.6 µM] | -20.4%[20.6 µM] | / | / | /
CCCCCN=C(N)NN=Cc1c[nH]c2ccc(OC)cc12 | / | 9.7%[57.5 µM] | 3.3%[53.3 µM] | / | / | /
Cc1ccc(OCC(=O)Nc2ccc3c(c2)sc(=O)n3C)cc1 | 73.0* | 4.2% | -6.3% | 0.6% | i | i
CCOC(=O)c1[nH]c(C)c(C(=O)NCc2ccc(F)cc2)c1C | 11.4 | -1.8% | 7.0% | ? | i | i
CCc1ccc(NC(=O)CSc2nc(-c3ccccc3)c(C#N)c(=O)[nH]2)cc1 | 12.0 | -1.3% | -27.6% | 0.9% | i | i
Cc1cnc(-c2ccccc2N(C)C)nc1NCc1ccc(-c2cccnc2)cc1 | / | -10.4% | / | / | / | /
CC(C)(C)c1ccc(C(=O)Nc2ccc(-c3nc4ccccc4[nH]3)cc2)cc1 | / | 4.8% | / | / | / | /
CCCCCN=C(N)N/N=C/c1c[nH]c2ccc(OC)cc12 | 73.5* | ? | -3.3%[53.3 µM] | / | / | /
Cc1cccc(C(=O)Nc2cc3nn(-c4ccc(C(C)C)cc4)nc3cc2C)c1 | 101.8* | 16.3% | 1.5% | 0.0% | i | i
C[C@@H]1CC(=O)Nc2cccc(-c3cnn(C(C)(C)C)c3)c2N1 | / | 14.3% | / | / | / | /
O=S(=O)(N=Cc1c(O)ccc2ccccc12)c1cccs1 | / | -11.3%[57.5 µM] | -12.2%[53.3 µM] | / | / | /
SMILES | GPR32 ag | NTMT1 inh | FH mod | GALK inhibitor | B2AR arrestin ag | TSG101-PTAP inh
NC(Cc1c[nH]c2ccccc12)C(=O)NC(CCC(=O)O)C(=O)O (centres undefined) | / | 1.5%[57.5 µM] | 6.1% | / | / | /
CCOc1ccc(NC(=O)NCCCN2CCN(c3ccc(OC)cc3)CC2)cc1 | -2.7 | -9.3% | -12.6% | 3.2% | i | i
CC(C)(Sc1ccc(CCN(CCCCC2CCCCC2)C(=O)NC2CCCCC2)cc1)C(=O)O | -6.1 | 31.6µM*! | 25.1µM*! | / | / | /
Cc1ccc(C2C=C(c3ccccc3)Nc3nc(NS(=O)(=O)c4ccc(C)cc4)nn32)cc1 (centres undefined) | 93.9* | -24.3% | ? | 1.7% | i | i
CC(=O)Nc1ccc(NC(=O)c2cnn3c(C)cc(C)nc23)cc1 | / | -16.5% | / | / | / | /
O=c1c2oc3ccccc3c2n(Cc2ccccc2)c(=O)n1Cc1ccco1 | -6.7 | 89.1µM* | -17.0% | 3.2% | i | i
O=C(Nc1nnc(S(=O)(=O)N2CCCC2)s1)c1ccc(F)cc1 | 64.0* | 9.2% | 17.2% | -11.3% | i | i
O=C1NC(=Nc2ccccc2F)S/C1=C\c1ccc(C(=O)O)cc1 | / | -18.6%[57.5 µM] | ? | / | / | /
Cc1ccc(C(=O)c2sc(Nc3ccc(F)cc3)c(C#N)c2N)cc1 | 85.9* | -3.6% | -12.0% | 8.4% | i | i
O=C(Nc1ccc(Cl)c(Cl)c1)Nc1ccnc(-c2ccncc2)n1 | / | -7.9% | / | / | / | /
Cc1ccc(Cn2cc(C(=O)c3ccc(C)cc3)c(=O)c3ccc(C)nc32)cc1 | -0.3 | ? | -21.6% | 0.3% | ? | i
Cc1cncc2cccc(S(=O)(=O)N3CCCNC[C@@H]3C)c12 | / | 79.4µM* | 0.1% | / | / | /
O=C(CCNS(=O)(=O)c1ccc2c(c1)CCN2C(=O)C1CC1)N1CCN(c2ccccc2F)CC1 | 70.6* | 17.5% | -8.9% | -3.2% | i | i
COC(=O)C1=CC[C@H](c2ccc(C)cc2)N(S(=O)(=O)c2ccc(C)cc2)[C@@H]1c1ccc(C(C)(C)C)cc1 | / | -0.9% | / | / | / | /
CN(C)c1ccc(C(=C2C=CC(=[N+](C)C)C=C2)c2ccc(N(C)C)cc2)cc1 | -78.5 | 20µM* | -10.4%[53.3 µM] | / | / | /
